TLR4-MyD88 inh: inhibitors of human TLR4-MyD88 binding; Toll-like receptor 4 (Homo sapiens), O00206; Cell-based TLR4-MyD88 binding inhibition assay; inhibition, % at 10 µM; 16,000 tested, 0.06% active; AID 811, 2007; in the data active = inhibition above about 45%
S1P1 agonist: activates the human S1P1 receptor; Sphingosine 1-phosphate receptor 1 (Homo sapiens), P21453; activation, % at 4.5 µM; S1P1 agonist cell-based reporter assay; AID 1044, 2008; 16,000 tested, 1.5% active; in the data active = activation above about 80%
rat GALR2 ag: agonists of rat galanin receptor 2 (GALR2); cell-based GALR2 agonist screen; AID 833, 2007; activation, % at 10 µM; 16,000 tested, 0.5% active; in the data active = activation above about 15%
The depositor's hits bear a star. Sampled rows, rich in hits. Any-hit rate of the full collection: about 1.8%.

Results for CC(=O)C1C(=O)C=C(/C=C/c2ccccc2)CC1c1ccccc1 (stereo unspecified) ?
TLR4-MyD88 inh: -5; S1P1 agonist: 99*; rat GALR2 ag: -8

How did CCOC(=O)/C(C#N)=C/Nc1cccnc1Oc1ccc(C)c2c1CCC2 do in these assays?
TLR4-MyD88 inh: -9; S1P1 agonist: -6; rat GALR2 ag: 27*

What do the screens show for `COc1cc2c(c(OC)c1OC)Cc1cc(OC)c(OC)c(OC)c1C2`?
TLR4-MyD88 inh: 7; S1P1 agonist: 0; rat GALR2 ag: -7

Results for O=C(COc1ccc(SC(F)(F)F)cc1)Nn1cccc1 ?
TLR4-MyD88 inh: 19; S1P1 agonist: 6; rat GALR2 ag: -6

What do the screens show for `O=S(=O)(c1cc(Cl)cc(Cl)c1)N1CCN(S(=O)(=O)c2cccs2)CC1`?
TLR4-MyD88 inh: 2; S1P1 agonist: 2; rat GALR2 ag: -1

How did CC(=O)Nc1ccc(F)cc1NC=C(C#N)C#N do in these assays?
TLR4-MyD88 inh: 2; S1P1 agonist: 1; rat GALR2 ag: -4

How did Clc1ccc(NCc2cccnc2)c(Cl)c1 do in these assays?
TLR4-MyD88 inh: -3; S1P1 agonist: 1; rat GALR2 ag: -3

Results for Cc1noc(NC(=O)NC(=O)c2cc(F)c(N(C)C)c(F)c2)c1C ?
TLR4-MyD88 inh: 10; S1P1 agonist: 19; rat GALR2 ag: 36*

What do the screens show for `C#CC(CC)(CC)NC(=S)NCCc1ccccc1`?
TLR4-MyD88 inh: -7; S1P1 agonist: -9; rat GALR2 ag: -3

How did CCC(=O)Nc1cc(F)ccc1C do in these assays?
TLR4-MyD88 inh: -7; S1P1 agonist: -21; rat GALR2 ag: -3

How did O=C1c2cccc3c([N+](=O)[O-])ccc(c23)C(=O)N1CCCN1CCOCC1 do in these assays?
TLR4-MyD88 inh: -1; S1P1 agonist: 11; rat GALR2 ag: -5

Results for CCN(CC)c1ccc(C#N)cc1 ?
TLR4-MyD88 inh: -8; S1P1 agonist: -3; rat GALR2 ag: -9

What do the screens show for `O=C(NNC(=S)Nc1cccc(C(F)(F)F)c1)c1cccnc1`?
TLR4-MyD88 inh: -1; S1P1 agonist: -22; rat GALR2 ag: 0

What do the screens show for `COc1cccc(-c2c3c([nH]c(=O)c2C#N)CCc2cc(OC)ccc2-3)c1`?
TLR4-MyD88 inh: 3; S1P1 agonist: -7; rat GALR2 ag: 53*

Results for Cn1nc(C(F)(F)F)c(-c2ccccc2)c1N1C(=O)C2C3C=CC(C3)C2C1=O (stereo unspecified) ?
TLR4-MyD88 inh: 6; S1P1 agonist: 86*; rat GALR2 ag: -6

What do the screens show for `c1ccc(N2CC3CCc4ccccc4C3=N2)cc1` (stereo unspecified)?
S1P1 agonist: -39; rat GALR2 ag: 23*

How did CC(=O)Nc1ccc(NC(=O)c2ccccc2C(=O)O)cn1 do in these assays?
TLR4-MyD88 inh: -3; S1P1 agonist: -3; rat GALR2 ag: -5

Results for Nc1cnc(Sc2ccccc2)c(C(F)(F)F)c1 ?
TLR4-MyD88 inh: 0; S1P1 agonist: -15; rat GALR2 ag: -4

How did CC(=O)Nc1cc(N=Cc2cc(Cl)cc(Cl)c2O)ccc1C do in these assays?
S1P1 agonist: -8; rat GALR2 ag: 5

Results for Cc1c(C)c(C)c(CSCC(=O)NNC(=S)Nc2ccccc2Cl)c(C)c1C ?
TLR4-MyD88 inh: -5; S1P1 agonist: 78; rat GALR2 ag: -7

How did COC(=O)c1cnc(Sc2ccc(Cl)cc2)nc1C(F)(F)F do in these assays?
TLR4-MyD88 inh: -22; S1P1 agonist: 15; rat GALR2 ag: 0

What do the screens show for `Cc1nc(N2CCOCC2)c2c(c1[N+](=O)[O-])C(=O)NC2=O`?
TLR4-MyD88 inh: 17; S1P1 agonist: -3; rat GALR2 ag: -6

How did CCOC(=O)c1cnc(SCc2ccc(Cl)cc2)nc1C(F)(F)F do in these assays?
TLR4-MyD88 inh: -1; S1P1 agonist: 81*; rat GALR2 ag: -7

What do the screens show for `O=c1[nH]nc(-c2ccc(F)cc2)c2ccccc12`?
TLR4-MyD88 inh: -5; S1P1 agonist: -8; rat GALR2 ag: -3

How did O=S1(=O)CCN(Cc2cc3ccccc3s2)CC1 do in these assays?
TLR4-MyD88 inh: 2; S1P1 agonist: -9; rat GALR2 ag: 36*

What do the screens show for `O=C(NNC(=S)Nc1cccc(C(F)(F)F)c1)c1sc2ccccc2c1Cl`?
TLR4-MyD88 inh: -1; S1P1 agonist: 96*; rat GALR2 ag: -1

Results for N#C/C(=N\O)S(=O)(=O)c1ccccc1 ?
TLR4-MyD88 inh: -4; S1P1 agonist: 1; rat GALR2 ag: 3

How did CN(C)/C=C1\CCCc2ccccc2C1=O do in these assays?
TLR4-MyD88 inh: 9; S1P1 agonist: 10; rat GALR2 ag: -4

Results for O=C1NCCN1CCNS(=O)(=O)c1ccc2c(c1)CCO2 ?
TLR4-MyD88 inh: 4; S1P1 agonist: -8; rat GALR2 ag: -1

How did N#C/C(=N\Nc1ccccc1Cl)S(=O)(=O)c1ccc(Cl)cc1 do in these assays?
TLR4-MyD88 inh: -29; S1P1 agonist: 112*; rat GALR2 ag: -12

How did C=CCNC(=O)/C(C#N)=C/N(C)C do in these assays?
TLR4-MyD88 inh: 8; S1P1 agonist: -4; rat GALR2 ag: -6

Results for O=C(Cc1ccccc1)NC1CCN(C(=O)Cc2ccccc2)CC1 ?
TLR4-MyD88 inh: -5; S1P1 agonist: -13; rat GALR2 ag: -5

Screening results: PubChem BioAssay, The Scripps Research Institute Molecular Screening Center
